The values below come from ChEMBL document CHEMBL2218924, “A broad activity screen in support of a chemogenomic map for kinase signalling research and drug discovery” (Biochem J, 2013).

In experiment [1] the target is T1, Muscle, skeletal receptor tyrosine-protein kinase (Homo sapiens) (UniProt O15146).
T1 sequence (whole entry): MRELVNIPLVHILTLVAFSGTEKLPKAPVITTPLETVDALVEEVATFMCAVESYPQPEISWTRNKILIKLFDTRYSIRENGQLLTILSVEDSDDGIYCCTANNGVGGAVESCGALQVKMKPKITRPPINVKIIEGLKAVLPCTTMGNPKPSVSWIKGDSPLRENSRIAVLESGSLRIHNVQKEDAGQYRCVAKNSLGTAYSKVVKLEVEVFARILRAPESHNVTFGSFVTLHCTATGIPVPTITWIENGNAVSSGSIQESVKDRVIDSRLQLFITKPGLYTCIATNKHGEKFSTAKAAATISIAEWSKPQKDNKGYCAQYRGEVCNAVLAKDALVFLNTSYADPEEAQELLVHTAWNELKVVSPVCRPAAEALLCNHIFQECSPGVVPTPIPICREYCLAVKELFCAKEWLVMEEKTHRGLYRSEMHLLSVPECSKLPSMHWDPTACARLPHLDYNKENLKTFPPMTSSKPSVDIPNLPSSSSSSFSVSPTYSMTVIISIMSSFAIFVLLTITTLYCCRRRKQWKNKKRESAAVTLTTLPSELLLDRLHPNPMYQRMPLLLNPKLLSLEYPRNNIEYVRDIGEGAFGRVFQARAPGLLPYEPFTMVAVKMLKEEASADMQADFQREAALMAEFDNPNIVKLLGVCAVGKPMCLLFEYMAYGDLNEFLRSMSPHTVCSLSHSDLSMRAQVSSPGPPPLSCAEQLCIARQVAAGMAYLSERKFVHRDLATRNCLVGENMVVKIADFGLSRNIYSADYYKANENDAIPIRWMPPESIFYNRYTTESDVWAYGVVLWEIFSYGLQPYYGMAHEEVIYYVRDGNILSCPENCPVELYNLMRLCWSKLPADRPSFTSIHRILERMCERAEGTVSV
The settings on record: at 1 µM.

For experiment [2], the target named is T1, Muscle, skeletal receptor tyrosine-protein kinase (Homo sapiens). To be noted: at 10 µM.
In experiment [3] the target is T2, Serine/threonine-protein kinase Nek11 (Homo sapiens) (UniProt Q8NG66).
T2 sequence (whole entry): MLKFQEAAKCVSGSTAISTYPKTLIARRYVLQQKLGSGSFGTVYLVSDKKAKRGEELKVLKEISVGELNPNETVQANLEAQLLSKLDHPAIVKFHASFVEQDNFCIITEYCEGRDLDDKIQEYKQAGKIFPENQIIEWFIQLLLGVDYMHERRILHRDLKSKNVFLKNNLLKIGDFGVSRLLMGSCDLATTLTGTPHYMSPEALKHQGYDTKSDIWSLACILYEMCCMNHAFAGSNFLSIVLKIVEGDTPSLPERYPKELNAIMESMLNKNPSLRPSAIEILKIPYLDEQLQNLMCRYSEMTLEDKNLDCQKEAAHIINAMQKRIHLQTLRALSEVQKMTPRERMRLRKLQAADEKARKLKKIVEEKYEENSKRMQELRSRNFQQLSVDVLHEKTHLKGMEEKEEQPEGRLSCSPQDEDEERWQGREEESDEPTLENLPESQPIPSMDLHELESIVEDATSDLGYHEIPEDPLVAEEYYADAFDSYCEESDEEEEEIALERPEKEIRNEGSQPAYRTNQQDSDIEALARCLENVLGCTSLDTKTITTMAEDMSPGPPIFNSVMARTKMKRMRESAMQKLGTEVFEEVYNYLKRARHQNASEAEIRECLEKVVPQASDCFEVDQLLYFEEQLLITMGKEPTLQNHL
To be noted: at 1 µM.

For experiment [4], the target named is T2, Serine/threonine-protein kinase Nek11 (Homo sapiens). To be noted: at 10 µM.
The target in experiment [5] is T3, Serine/threonine-protein kinase Nek2 (Homo sapiens) (UniProt P51955).
T3 sequence (whole entry): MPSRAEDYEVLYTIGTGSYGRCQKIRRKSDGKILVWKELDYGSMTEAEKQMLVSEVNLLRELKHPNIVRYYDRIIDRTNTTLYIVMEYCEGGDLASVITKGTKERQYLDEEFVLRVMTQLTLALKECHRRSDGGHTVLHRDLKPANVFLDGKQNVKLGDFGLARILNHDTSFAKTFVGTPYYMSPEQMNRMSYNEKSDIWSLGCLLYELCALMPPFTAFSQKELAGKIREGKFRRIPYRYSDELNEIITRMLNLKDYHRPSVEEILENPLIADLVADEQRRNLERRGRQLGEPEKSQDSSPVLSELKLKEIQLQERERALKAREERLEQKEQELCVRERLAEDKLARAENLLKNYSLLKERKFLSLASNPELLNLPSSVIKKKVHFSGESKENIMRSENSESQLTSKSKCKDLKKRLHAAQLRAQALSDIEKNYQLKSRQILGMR
To be noted: at 1 µM.

The target in experiment [6] is T3, Serine/threonine-protein kinase Nek2 (Homo sapiens). The settings on record: at 10 µM.
The target in experiment [7] is T4, Serine/threonine-protein kinase Nek3 (Homo sapiens) (UniProt P51956).
T4 sequence (whole entry): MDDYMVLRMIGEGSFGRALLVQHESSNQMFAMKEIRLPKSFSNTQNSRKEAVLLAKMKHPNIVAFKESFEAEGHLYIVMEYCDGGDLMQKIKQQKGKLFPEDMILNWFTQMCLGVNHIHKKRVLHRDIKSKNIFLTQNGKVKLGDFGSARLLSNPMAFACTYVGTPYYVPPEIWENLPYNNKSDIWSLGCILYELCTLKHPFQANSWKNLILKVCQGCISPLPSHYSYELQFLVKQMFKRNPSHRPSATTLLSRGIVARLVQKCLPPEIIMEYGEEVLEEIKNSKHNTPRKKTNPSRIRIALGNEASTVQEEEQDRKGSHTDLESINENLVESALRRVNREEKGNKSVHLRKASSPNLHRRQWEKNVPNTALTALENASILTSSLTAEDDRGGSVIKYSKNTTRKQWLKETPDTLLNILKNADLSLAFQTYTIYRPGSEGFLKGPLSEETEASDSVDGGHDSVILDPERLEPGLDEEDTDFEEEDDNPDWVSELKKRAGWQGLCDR
To be noted: at 1 µM.

Experiment [8] deals with T4, Serine/threonine-protein kinase Nek3 (Homo sapiens). The settings on record: at 10 µM.
For experiment [9], the target named is Serine/threonine-protein kinase tousled-like 2 (Homo sapiens) (UniProt Q86UE8). The settings on record: at 1 µM.
For experiment [10] the target is unchanged. To be noted: at 10 µM.
In experiment [11] the target is T5, Testis-specific serine/threonine-protein kinase 1 (Homo sapiens) (UniProt Q9BXA7).
T5 sequence (whole entry): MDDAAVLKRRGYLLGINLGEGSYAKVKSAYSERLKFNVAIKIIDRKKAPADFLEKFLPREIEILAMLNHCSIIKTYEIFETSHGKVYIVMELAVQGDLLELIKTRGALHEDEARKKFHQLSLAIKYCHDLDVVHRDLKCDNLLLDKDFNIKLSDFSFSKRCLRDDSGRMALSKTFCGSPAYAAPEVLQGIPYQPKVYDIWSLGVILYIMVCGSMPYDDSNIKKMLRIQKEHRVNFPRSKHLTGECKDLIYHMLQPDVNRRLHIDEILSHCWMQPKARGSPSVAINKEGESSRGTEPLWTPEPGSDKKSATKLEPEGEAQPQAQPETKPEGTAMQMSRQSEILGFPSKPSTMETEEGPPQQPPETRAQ
To be noted: at 1 µM.

Experiment [12] has as its target T5, Testis-specific serine/threonine-protein kinase 1 (Homo sapiens). To be noted: at 10 µM.
Experiment [13] addresses T6, Testis-specific serine/threonine-protein kinase 2 (Homo sapiens) (UniProt Q96PF2).
T6 sequence (whole entry): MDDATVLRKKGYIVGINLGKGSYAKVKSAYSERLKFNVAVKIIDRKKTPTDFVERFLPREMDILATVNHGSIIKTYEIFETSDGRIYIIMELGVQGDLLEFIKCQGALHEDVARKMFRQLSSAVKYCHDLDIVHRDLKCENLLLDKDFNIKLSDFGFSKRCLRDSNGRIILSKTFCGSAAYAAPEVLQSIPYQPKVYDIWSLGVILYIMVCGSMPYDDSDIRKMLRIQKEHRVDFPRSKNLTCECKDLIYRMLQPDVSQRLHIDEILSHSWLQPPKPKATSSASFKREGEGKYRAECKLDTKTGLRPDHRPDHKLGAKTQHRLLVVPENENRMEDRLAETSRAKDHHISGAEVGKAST
The settings on record: at 10 µM.

For experiment [14], the target named is T7, Tyrosine-protein kinase Tec (Homo sapiens) (UniProt P42680).
T7 sequence (whole entry): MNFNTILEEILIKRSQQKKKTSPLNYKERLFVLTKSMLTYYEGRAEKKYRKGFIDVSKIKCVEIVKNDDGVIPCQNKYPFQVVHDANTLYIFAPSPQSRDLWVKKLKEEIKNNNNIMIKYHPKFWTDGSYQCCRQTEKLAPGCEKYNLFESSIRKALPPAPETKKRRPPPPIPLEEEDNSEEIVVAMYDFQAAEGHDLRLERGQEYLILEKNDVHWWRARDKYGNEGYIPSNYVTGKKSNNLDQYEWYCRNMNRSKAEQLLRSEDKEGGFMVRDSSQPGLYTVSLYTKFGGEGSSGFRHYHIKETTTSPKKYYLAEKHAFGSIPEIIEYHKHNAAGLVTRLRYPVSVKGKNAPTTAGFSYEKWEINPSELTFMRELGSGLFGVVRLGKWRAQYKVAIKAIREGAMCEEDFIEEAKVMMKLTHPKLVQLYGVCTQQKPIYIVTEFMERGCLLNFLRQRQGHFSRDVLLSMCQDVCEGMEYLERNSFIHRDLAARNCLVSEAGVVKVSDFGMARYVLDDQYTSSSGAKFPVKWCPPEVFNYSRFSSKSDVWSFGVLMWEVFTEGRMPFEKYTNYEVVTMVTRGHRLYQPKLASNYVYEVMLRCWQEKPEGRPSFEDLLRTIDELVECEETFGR
The settings on record: at 1 µM.

Experiment [15] concerns the target T7, Tyrosine-protein kinase Tec (Homo sapiens). To be noted: at 10 µM.
Experiment [16] concerns the target Angiopoietin-1 receptor (Homo sapiens) (UniProt Q02763). The settings on record: at 1 µM.
The target is the same in experiment [17]. To be noted: at 10 µM.
In experiment [18] the target is High affinity nerve growth factor receptor (Homo sapiens) (UniProt P04629). The settings on record: at 1 µM.
Experiment [19] shares this target. To be noted: at 10 µM.
Experiment [20] deals with BDNF/NT-3 growth factors receptor (Homo sapiens) (UniProt Q16620). The settings on record: at 1 µM.
Chain of BDNF/NT-3 growth factors receptor (Homo sapiens) (Q16620 32-822 limits assumed): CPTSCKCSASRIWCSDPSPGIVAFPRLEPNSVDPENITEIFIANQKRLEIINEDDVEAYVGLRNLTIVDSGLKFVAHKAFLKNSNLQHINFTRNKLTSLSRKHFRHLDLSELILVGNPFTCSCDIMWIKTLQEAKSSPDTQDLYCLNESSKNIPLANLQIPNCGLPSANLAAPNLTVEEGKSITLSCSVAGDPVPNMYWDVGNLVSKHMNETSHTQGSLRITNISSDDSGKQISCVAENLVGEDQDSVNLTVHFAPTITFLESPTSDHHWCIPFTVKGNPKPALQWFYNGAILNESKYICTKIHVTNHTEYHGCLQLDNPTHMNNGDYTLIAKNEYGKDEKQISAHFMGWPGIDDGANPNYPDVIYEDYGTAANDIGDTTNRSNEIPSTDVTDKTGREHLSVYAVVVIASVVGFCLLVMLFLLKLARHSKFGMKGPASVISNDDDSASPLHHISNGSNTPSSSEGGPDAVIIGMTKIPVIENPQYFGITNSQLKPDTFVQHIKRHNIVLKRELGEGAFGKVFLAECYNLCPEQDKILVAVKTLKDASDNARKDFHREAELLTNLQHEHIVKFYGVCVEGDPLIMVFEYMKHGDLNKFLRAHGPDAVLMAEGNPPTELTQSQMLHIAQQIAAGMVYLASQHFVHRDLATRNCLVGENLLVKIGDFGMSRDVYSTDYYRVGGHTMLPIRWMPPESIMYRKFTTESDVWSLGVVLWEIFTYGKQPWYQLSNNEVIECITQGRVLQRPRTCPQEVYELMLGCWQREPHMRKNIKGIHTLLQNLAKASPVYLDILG

Chain of Serine/threonine-protein kinase tousled-like 2 (Homo sapiens) (Q86UE8 whole entry, looked up): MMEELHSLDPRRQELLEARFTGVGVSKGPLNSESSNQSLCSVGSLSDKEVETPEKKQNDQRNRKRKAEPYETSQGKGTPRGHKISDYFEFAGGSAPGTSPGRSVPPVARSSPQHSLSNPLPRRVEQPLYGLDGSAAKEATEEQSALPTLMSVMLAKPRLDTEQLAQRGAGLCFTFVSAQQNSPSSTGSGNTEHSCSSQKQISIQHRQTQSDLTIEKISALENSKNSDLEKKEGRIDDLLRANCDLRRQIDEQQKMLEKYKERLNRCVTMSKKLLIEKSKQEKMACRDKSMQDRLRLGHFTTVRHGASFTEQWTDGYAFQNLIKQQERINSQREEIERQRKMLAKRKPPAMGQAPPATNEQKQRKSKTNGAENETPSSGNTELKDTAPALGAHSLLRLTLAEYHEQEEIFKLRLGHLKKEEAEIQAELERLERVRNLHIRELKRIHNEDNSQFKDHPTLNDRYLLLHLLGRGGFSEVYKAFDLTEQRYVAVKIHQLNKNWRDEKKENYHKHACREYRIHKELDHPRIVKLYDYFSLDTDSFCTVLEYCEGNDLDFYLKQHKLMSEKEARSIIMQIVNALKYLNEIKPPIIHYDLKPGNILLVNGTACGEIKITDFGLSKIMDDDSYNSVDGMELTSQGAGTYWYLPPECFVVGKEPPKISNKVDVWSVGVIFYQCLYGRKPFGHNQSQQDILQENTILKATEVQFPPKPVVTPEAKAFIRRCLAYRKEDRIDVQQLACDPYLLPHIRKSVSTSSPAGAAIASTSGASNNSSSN
Chain of High affinity nerve growth factor receptor (Homo sapiens) (P04629 33-796 limits assumed): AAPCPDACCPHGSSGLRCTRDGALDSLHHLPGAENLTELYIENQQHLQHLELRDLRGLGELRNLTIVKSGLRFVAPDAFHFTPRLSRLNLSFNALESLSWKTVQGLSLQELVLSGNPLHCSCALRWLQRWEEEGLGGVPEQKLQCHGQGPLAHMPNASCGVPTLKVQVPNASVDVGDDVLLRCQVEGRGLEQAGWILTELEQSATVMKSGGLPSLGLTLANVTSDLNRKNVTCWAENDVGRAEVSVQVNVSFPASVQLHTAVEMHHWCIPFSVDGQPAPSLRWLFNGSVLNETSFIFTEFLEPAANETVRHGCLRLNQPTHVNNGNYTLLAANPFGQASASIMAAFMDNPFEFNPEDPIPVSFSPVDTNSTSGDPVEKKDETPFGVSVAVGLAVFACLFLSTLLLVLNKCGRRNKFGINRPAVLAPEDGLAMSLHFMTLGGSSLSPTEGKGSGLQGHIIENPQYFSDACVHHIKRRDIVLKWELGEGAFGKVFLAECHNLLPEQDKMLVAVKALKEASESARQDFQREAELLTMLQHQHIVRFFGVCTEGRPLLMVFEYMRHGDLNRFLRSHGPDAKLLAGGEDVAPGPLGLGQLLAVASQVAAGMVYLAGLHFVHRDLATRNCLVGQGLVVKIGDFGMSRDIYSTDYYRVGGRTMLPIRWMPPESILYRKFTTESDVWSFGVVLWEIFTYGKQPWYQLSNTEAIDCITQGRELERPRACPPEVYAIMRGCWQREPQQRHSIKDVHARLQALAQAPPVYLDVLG
Chain of Angiopoietin-1 receptor (Homo sapiens) (Q02763 whole entry): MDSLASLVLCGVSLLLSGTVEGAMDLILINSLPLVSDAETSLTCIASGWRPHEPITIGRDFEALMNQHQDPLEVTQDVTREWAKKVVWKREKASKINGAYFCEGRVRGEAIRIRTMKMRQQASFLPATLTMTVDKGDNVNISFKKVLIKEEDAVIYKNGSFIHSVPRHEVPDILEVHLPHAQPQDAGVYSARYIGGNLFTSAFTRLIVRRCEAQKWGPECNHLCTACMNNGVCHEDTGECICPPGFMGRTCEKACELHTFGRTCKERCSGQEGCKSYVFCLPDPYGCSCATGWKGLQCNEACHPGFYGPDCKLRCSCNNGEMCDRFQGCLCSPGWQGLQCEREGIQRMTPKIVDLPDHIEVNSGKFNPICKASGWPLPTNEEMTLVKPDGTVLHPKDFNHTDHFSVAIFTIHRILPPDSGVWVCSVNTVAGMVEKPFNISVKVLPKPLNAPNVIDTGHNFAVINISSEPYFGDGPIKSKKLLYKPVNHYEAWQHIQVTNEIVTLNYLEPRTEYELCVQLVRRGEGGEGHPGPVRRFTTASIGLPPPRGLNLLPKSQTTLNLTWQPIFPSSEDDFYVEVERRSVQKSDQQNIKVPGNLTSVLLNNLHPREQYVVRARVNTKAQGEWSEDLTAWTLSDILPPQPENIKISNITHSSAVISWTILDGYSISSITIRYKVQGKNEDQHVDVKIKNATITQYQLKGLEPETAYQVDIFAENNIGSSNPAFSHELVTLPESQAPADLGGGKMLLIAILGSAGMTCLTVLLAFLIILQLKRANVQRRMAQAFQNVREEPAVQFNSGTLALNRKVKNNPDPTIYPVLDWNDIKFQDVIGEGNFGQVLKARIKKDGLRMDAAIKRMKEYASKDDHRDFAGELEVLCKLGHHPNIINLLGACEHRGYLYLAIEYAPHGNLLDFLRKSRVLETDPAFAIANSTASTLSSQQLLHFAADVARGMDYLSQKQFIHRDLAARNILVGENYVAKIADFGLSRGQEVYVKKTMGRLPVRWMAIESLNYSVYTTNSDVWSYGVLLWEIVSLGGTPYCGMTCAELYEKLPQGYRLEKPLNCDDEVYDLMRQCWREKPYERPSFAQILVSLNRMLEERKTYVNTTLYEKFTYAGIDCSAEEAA

A word on the residual activity: it is the signal under treatment as a percentage of the control signal. Turning to `O=C1NC(=O)c2cc(Nc3ccc(F)cc3)c(Nc3ccc(F)cc3)cc21`, the residual activity was found to be 34% in [1]; 3% in experiment [2]; 70% in experiment [3]; 93% in [4]; 77% in [5]; 94% in experiment [6]. Also, the residual activity came to 109% in experiment [7]; 81% in [8]; 101% in experiment [9]; 85% in experiment [10]; 94% in [11]; 81% in [12]. Besides, the residual activity in experiment [13] was 61%; in [14] it was 87%; in experiment [15], 60%; in experiment [16], 70%; in [17] it was 44%; in experiment [18], 84%. The residual activity was found to be 56% in experiment [19] and 100% in experiment [20].
Regarding `Cc1nc2cc3nc(-c4cccs4)cnc3cc2n1C`, the residual activity is 102% in experiment [1]; 55% in experiment [2]; 93% in experiment [3]; 102% in [4]; 87% in [5]; 103% in [6]. Also, the residual activity came out at 114% in experiment [7]; 104% in [8]; 107% in experiment [9]; 83% in [10]; 102% in [11]; 85% in experiment [12]. In addition, the residual activity in experiment [13] was found to be 93%; in experiment [14], 83%; in experiment [15], 101%; in [16], 81%; in experiment [17] it was 61%; in experiment [18], 72%. Further, the residual activity in experiment [19] was 27%; in experiment [20] it was 69%.
On to `CN(C)c1ccc(/C=C2\C(=O)Nc3ccccc32)cc1`, for which the residual activity in experiment [1] came out at 94%; in experiment [2], 25%; in experiment [3], 90%; in [4], 90%; in experiment [5], 94%; in experiment [6], 113%. Also, the residual activity in experiment [7] is 111%; in [8], 75%; in experiment [9], 98%; in experiment [10], 97%; in experiment [11], 104%; in experiment [12] it was 101%. The residual activity turned out to be 97% in [13]; 87% in experiment [14]; 68% in [15]; 83% in experiment [16]; 70% in experiment [17]; 10% in [18]. Also, the results for the residual activity in [19] and in experiment [20] were 3% and 46%, respectively.
